Data as given in PubChem BioAssay (NCATS).
Where “and” joins values, the source holds several entries; their conditions need not be identical. Equal values may be shown once. Results filed as inconclusive are left out. Calls of active or inactive are those of the source. Unless noted, calls follow the shape of the dose curve; as a rule, active = well fitted curve in the direction sought with a large enough effect; inconclusive = small, poorly fitted or top-dose-only effect, or another doubt; inactive = no such curve, though single readings can be large; an effect the other way counts as inactive or inconclusive.

How the values were obtained:
[1] = AP1 Signaling Pathway (AID 357; active = well fitted curve in either direction with a large enough effect, not every such curve was filed as active;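 also: ME-180 reporter cells stimulated with EGF at its EC50 level; % is scaled to controls: 0 for no effect and ±100 for the full control effect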); conditions: ME-180 AP-1-bla reporter, EGF-induced, beta-lactamase ratio, 5 h
Summary of the method: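 AP-1-bla ME-180 cells, Opti-MEM + 0.5% dialyzed FBS, plated overnight 37 °C. Cpd titration + EC50 EGF, 5 h 37 °C. CCF4 2.5 h RT; ex 405, em 460/530 ratio → %activity, AC50.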

[2] = target: Cytochrome P450 1A2 (Homo sapiens) (UniProt P05177); assay: p450-cyp1a2 (AID 410; calls by dose curve; also: potency is read from the fitted curve at half-maximal effect;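 as to activity change, negative = inhibition: -100% = full effect of reference inhibitor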)
Chain of Cytochrome P450 1A2 (Homo sapiens) (P05177 whole entry, looked up): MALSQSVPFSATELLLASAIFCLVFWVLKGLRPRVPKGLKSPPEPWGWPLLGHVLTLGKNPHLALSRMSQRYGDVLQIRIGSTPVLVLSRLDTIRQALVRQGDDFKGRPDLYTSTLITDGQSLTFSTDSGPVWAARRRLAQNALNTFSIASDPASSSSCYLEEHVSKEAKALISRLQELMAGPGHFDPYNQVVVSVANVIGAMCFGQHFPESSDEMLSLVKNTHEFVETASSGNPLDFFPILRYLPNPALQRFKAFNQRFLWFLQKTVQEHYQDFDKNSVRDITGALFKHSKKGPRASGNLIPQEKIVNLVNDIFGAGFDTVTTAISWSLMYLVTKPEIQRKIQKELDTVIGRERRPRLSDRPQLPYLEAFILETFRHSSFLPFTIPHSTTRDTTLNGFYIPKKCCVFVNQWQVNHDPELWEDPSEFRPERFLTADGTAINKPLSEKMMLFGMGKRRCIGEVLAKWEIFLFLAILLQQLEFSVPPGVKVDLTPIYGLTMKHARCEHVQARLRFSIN
Summary of the method: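 Human CYP1A2 (20nM) demethylated Luciferin-ME at its Km (100uM) in 100mM KPO4. After 10 min compound preincubation, NADPH regeneration ran the reaction 60 min at room temperature. Luciferin was read by luminescence, normalized to 57 uM furafylline.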

[3] = Stat Signaling Pathway (AID 446; active = well fitted curve in either direction with a large enough effect, not every such curve was filed as active;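 also: ME-180 cervical cancer cells given 40 pM IL-6 alongside compound; SIE-controlled beta-lactamase reporter measured as 460/530 nm FRET emission ratio; % is scaled to controls: 0 for no effect and ±100 for the full control effect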); conditions: ME-180 SIE beta-lactamase reporter, IL-6 stimulated, 5 h
Summary of the method: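 ME-180 SIE-bla cells; overnight plating; cpd + IL-6 40 pM, 5 h, 37 C; LiveBLAzer 2.5 h RT; 460/530 nm emission ratio. Normalized to 300 pM IL-6 and 125 nM JAK inhibitor controls.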

[4] = target: Mitogen-activated protein kinase 10 (Mus musculus) (UniProt Q61831); assay: JNK3 AlphaScreen Assay (AID 530; active = well fitted curve in either direction with a large enough effect, not every such curve was filed as active;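 also: kinase came from lysate of stimulated human HepG2 cells; signal reports phosphorylation of biotinylated GST-cJun 1-79 at Ser73 with 10 µM ATP; % is scaled to controls: 0 for no effect and ±100 for the full control effect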)
Summary of the method: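 qHTS format: compounds tested as titrations against IL-1beta/TNF-alpha-activated HepG2 lysate JNK3 with biotin-GST-cJun substrate and 10 uM ATP at room temperature. Loss of anti-phospho-cJun AlphaScreen signal indicates inhibition.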

[5] = target: 3',5'-cyclic-AMP phosphodiesterase 4B (Homo sapiens) (UniProt Q07343); assay: qHTS Assay for Inhibitors of PDE-IV (AID 607; active = well fitted activation curve with a large enough effect in the main read-out, with a control signal flat, not every such curve was filed as active; also: % of control where 0% means no effect)
Chain of 3',5'-cyclic-AMP phosphodiesterase 4B (Homo sapiens) (Q07343 whole entry, looked up): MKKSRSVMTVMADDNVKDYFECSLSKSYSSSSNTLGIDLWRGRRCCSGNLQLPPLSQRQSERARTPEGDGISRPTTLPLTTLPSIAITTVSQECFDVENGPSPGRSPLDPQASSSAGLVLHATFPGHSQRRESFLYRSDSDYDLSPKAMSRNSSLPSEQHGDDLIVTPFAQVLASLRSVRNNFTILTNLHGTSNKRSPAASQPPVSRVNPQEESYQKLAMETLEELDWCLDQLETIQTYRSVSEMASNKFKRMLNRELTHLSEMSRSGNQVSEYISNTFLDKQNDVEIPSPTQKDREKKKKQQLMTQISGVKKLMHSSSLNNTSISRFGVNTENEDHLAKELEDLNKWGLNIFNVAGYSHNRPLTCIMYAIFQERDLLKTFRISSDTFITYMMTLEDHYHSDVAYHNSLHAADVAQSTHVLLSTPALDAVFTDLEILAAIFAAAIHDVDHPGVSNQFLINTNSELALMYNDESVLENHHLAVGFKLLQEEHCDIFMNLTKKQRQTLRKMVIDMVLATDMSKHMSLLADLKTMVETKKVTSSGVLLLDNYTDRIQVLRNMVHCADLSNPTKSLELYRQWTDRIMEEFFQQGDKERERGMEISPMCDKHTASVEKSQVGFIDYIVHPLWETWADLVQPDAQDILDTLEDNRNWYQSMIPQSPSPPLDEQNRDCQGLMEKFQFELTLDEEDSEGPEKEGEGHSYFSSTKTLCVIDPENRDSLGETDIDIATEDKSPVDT
Summary of the method: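 ACTOne HEK293 cells carry a modified cAMP-gated CNG channel and express endogenous PDE4; plated 1000 cells/well, compounds up to 22.9 uM final. Membrane-potential dye fluorescence (ex 535/em 590) was read; parental cells received 10 uM forskolin + 100 uM RO 20-1724.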

[6] = target: Pyruvate kinase (Leishmania mexicana) (UniProt Q27686); assay: qHTS Validation Assay for Inhibitors of Leishmania Mexicana Pyruvate Kinase (AID 945);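 also: 0% = DMSO only neutral control wells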
Chain of Pyruvate kinase (Leishmania mexicana) (Q27686 2-499 E452W): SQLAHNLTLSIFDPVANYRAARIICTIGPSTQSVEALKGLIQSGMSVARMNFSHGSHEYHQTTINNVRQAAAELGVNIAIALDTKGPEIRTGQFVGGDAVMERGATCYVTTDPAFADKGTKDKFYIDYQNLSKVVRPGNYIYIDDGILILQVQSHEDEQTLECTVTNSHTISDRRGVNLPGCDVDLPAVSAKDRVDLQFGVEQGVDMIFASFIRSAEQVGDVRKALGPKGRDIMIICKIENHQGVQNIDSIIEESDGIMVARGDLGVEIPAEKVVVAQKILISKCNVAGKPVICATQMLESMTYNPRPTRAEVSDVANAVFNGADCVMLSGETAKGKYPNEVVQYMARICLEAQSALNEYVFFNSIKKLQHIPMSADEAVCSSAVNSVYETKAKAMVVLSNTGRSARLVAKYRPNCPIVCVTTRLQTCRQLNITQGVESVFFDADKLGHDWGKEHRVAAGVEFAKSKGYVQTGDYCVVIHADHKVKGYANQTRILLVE
Summary of the method: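 Pyruvate kinase activity of E451W LmPYK (0.2 nM) was followed as ATP output after 1 h at room temperature with 0.5 mM PEP and 0.1 mM ADP, detected by PKLight luminescence.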

[7] = target: Pyruvate kinase PKM (Homo sapiens) (UniProt P14618); assay: qHTS Assay for Activators of Human Muscle Pyruvate Kinase (AID 954; active = well fitted curve in the direction sought with a large enough effect, not every such curve was filed as active;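 also: 0% = uninhibited enzyme and -100% = no enzyme or full thiadiazolimine inhibition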)
Chain of Pyruvate kinase PKM (Homo sapiens) (P14618 whole entry, looked up): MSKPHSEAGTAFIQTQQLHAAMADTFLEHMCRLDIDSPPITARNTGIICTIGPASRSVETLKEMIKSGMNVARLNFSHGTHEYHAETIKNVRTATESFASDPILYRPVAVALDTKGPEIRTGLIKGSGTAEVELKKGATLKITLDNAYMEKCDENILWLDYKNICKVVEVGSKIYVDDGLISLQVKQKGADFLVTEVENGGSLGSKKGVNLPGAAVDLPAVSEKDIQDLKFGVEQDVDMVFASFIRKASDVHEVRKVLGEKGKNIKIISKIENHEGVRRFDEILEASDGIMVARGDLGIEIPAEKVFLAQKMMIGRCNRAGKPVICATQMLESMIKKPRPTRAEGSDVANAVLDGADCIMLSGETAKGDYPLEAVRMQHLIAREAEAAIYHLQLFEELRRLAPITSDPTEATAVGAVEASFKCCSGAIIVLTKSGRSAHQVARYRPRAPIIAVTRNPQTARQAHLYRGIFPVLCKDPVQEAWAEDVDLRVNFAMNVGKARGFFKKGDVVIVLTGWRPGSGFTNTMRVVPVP
Summary of the method: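 Luminescence from a luciferase ATP-detection/stop reagent reported PKM2 activity. Reactions contained 0.1 nM purified human enzyme, 0.5 mM PEP, 0.1 mM ADP and 7 mM MgCl2 at pH 7.2, run 1 h at RT.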

[8] = target: Alpha-galactosidase A (Homo sapiens) (UniProt P06280); assay: Counterscreen for Glucocerebrosidase Inhibitors: qHTS Assay for Human alpha-Galactosidase at pH 4.5 (AID 992); also: 0% is about no effect
Summary of the method: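 Enzyme at 2 nM final was combined with compound (0.7 nM to 77 uM) and 80 uM 4-methylumbelliferyl alpha-D-galactopyranoside in 50 mM citric acid, 0.005% Tween-20, pH 4.5. After 20 min at room temperature, fluorescence was read (Ex 365/Em 440 nm); AC50 came from Hill fits.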

[9] = target: alpha-glucosidase (Oryza sativa, rice) (UniProt Q653V4); assay: Counterscreen for Glucocerebrosidase Inhibitors: qHTS Assay for Rice alpha-Glucosidase at pH 5.0 (AID 997);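 also: 0% = full activity with enzyme and -100% = basal without enzyme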
Summary of the method: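 Rice alpha-glucosidase (4 nM final) with 400 uM 4-methylumbelliferyl-alpha-D-glucopyranoside in citrate buffer pH 5.0, 20 min at room temperature, stopped at pH 10; fluorescence 365/440 nm, compounds 0.7 nM–77 uM, AC50 from Hill fits.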

[10] = qHTS Assay for Lipid Storage Modulators (AID 1519; calls by dose curve); conditions: Drosophila S3 cells, BODIPY lipid droplet/cell ratio, laser cytometry, cells loaded with oleic acid; for activity change, negative = inhibition: at 25.7 µM (top of the series)
Summary of the method: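 Cells seeded at 5,000 per well were treated with compounds over a concentration series and loaded with oleic acid (400 uM, as added). Lipid droplet fluorescence (488 nm excitation, 500-530 nm channel) was read by laser-scanning cytometry and normalized to 20 uM Triacsin C.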

[11] = target: Ubiquitin carboxyl-terminal hydrolase 1 (Homo sapiens) (UniProt O94782); assay: Inhibitors of USP1/UAF1: Pilot qHTS (AID 504865);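 also: rhodamine fluorescence freed from ubiquitin-rhodamine substrate followed over time; top concentration of the series differs between compounds; % is scaled to controls: 0 for no effect and ±100 for the full control effect; nearly all actives have a fitted effect of over 35% in size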
Chain of Ubiquitin carboxyl-terminal hydrolase 1 (Homo sapiens) (O94782 whole entry, looked up): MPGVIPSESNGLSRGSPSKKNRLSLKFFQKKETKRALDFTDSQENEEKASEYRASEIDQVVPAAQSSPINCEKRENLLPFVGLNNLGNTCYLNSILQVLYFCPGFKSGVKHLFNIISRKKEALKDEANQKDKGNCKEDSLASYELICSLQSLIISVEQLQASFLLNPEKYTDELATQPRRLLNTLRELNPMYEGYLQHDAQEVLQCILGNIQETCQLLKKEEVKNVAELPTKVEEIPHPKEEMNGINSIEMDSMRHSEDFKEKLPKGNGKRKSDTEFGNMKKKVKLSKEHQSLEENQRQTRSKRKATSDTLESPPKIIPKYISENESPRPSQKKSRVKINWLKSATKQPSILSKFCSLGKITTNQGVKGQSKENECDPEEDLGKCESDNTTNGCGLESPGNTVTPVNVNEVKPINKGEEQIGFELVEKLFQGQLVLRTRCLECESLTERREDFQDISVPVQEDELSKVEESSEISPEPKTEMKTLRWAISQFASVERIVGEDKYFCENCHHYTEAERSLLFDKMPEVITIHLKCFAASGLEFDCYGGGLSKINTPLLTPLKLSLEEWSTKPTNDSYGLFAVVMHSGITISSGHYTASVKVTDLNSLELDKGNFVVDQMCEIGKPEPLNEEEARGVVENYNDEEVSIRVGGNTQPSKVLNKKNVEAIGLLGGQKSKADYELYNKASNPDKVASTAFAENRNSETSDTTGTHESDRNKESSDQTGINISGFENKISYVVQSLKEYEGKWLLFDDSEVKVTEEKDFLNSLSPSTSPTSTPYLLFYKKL
Summary of the method: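 1nM USP1/UAF1 + cpd, 15 min RT; start w/ Ub-Rho 150nM final; kinetic FL 480/540 nm, 6 reads q60 s. Buffer 50mM HEPES pH 7.8, 0.5mM EDTA, 1mM TCEP, 0.01% Tween-20, 0.1 mg/ml BSA.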

[12] = target: Luciferin 4-monooxygenase (Photinus pyralis) (UniProt P08659); assay: Biochemical firefly luciferase enzyme assay for NPC (AID 624030);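 also: purified P. pyralis luciferase at 10 nM with luciferin and ATP substrate; 0% = DMSO and -100% = full luciferase inhibition by PTC124 control; nearly all actives have a fitted effect of over 70% in size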
Chain of Luciferin 4-monooxygenase (Photinus pyralis) (P08659 whole entry, looked up): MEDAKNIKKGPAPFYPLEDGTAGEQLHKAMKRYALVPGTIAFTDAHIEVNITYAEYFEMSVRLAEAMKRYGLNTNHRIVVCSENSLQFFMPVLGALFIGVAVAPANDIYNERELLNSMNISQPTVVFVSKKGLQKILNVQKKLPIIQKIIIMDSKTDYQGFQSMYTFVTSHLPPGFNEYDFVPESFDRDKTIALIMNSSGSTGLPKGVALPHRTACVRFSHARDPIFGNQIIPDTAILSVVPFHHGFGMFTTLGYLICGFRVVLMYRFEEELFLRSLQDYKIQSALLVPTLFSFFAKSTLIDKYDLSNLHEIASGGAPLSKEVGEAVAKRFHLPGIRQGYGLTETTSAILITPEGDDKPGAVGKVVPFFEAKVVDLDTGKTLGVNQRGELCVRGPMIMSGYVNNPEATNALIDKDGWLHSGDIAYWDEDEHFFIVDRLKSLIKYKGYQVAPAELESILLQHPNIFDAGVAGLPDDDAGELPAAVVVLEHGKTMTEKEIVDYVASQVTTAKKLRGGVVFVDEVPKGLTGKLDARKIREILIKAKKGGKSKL
Summary of the method: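 Purified P. pyralis luciferase at 10 nM in 50 mM Tris Acetate (final), luminescence read within 5 minutes of enzyme addition to compounds. Activity normalised to PTC124 versus DMSO; concentration-response curves classed by r2, magnitude and activity.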

[13] = NFAT Signaling Pathway (AID 444; active = well fitted curve in either direction with a large enough effect, not every such curve was filed as active;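 also: carbachol stimulus at about its EC50 of 1 µM final; % is scaled to controls: 0 for no effect and ±100 for the full control effect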); conditions: Jurkat NFAT-bla M1, carbachol, beta-lactamase ratio, 5 h
Summary of the method: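 Jurkat cells with NFAT-driven β-lactamase reporter and co-expressed M1 receptor, stimulated with carbachol (final 1 uM, ~EC50), compound titration, 5 h at 37 °C. CCF4 loaded 1 h at RT; 460/530 nm ratio gave %activity and AC50.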

[14] = target: Glucocorticoid receptor (Homo sapiens) (UniProt P04150); assay: GR-GFP Redistribution (AID 450;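 active = compounds whose dose series gives a full or clear partial fitted curve of increased nuclear translocation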; also: potency is read from the fitted curve at half-maximal effect); conditions: U2OS GR-GFP nuclear translocation, laser cytometry, 2 h
Chain of Glucocorticoid receptor (Homo sapiens) (P04150 whole entry, looked up, the tested form may be a part): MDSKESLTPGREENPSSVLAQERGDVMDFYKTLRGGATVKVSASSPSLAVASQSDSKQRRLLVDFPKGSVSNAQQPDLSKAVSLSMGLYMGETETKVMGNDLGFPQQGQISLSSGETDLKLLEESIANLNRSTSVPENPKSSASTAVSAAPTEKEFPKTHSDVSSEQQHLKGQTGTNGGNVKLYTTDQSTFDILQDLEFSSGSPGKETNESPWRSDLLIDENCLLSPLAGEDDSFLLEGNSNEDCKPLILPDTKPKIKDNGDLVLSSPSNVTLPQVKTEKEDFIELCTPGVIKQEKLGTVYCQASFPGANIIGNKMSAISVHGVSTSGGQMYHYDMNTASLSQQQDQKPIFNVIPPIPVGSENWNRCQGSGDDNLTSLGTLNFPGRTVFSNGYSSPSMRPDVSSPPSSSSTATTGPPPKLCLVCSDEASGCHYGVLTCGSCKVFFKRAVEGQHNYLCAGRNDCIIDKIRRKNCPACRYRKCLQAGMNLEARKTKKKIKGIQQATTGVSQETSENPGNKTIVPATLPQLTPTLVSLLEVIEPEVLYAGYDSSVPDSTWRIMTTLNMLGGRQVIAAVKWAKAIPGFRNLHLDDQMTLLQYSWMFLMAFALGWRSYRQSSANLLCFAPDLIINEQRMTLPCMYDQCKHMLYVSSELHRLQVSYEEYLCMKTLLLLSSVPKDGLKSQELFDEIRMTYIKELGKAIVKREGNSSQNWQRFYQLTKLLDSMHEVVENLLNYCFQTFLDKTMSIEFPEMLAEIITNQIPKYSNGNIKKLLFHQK

[15] = target: Glucocorticoid receptor (Homo sapiens) (UniProt P04150); assay: GR-EFC Redistribution (AID 451; calls by dose curve; also: potency is read from the fitted curve at half-maximal effect); conditions: CHO-K1 GR-EFC translocation, beta-gal luminescence, 2 h
Summary of the method: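 CHO-K1 cells expressing nuclear EA and GR-ED fragments of b-gal; compounds titrated up to 46 uM final, 2 h at 37 C. GR nuclear translocation read as complemented b-gal luminescence after 1 h RT detection.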

[16] = target: ATP-dependent 6-phosphofructokinase (Trypanosoma brucei brucei) (UniProt O15648); assay: qHTS Assay to Find Inhibitors of T. brucei phosphofructokinase: hit validation (AID 492961)
Chain of ATP-dependent 6-phosphofructokinase (Trypanosoma brucei brucei) (O15648 whole entry, looked up): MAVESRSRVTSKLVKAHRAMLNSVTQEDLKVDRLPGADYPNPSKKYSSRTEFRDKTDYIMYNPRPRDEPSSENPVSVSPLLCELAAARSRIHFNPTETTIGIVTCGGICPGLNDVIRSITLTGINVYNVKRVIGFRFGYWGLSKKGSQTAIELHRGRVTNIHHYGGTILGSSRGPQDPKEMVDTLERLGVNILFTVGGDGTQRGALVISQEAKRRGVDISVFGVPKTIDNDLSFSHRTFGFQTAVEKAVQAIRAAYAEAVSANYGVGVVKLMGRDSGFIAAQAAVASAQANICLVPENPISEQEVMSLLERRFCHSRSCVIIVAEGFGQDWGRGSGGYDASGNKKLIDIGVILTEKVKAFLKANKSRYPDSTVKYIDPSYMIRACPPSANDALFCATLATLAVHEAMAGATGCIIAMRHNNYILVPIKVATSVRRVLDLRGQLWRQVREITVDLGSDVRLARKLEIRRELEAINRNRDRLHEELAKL
Summary of the method: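 Inhibition of parasite PFK is measured as reduced ADP formation, quantified via luciferase after ATP depletion. Assay used 0.1 mM ATP, 0.5 mM F6P, 1.25 nM enzyme, 45 min incubation.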

[17] = qHTS profiling for inhibitors of Plasmodium falciparum proliferation (AID 504749); also: potency is read from the fitted curve at half-maximal effect;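 as to activity, negative = inhibition: 0% = DMSO vehicle and full inhibition = artemisinin control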; as to all read-outs here: nearly all actives have a fitted effect of over 60% in size; conditions: P. falciparum in erythrocytes, SYBR Green DNA, 72 h; for activity, negative = inhibition: at 12.8 µM (top of the series)
Summary of the method: (§1)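 Readout was DNA-dye fluorescence from lysed cultures, ex 485/em 535 nm. Parasitized red cells had grown 72 h with compound; data scaled between 0.29 uM artemisinin and DMSO wells and corrected using vehicle-only plates.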

AS120 = assay: as above; conditions: P. falciparum in erythrocytes, SYBR Green DNA, 72 h; series mostly up to 28.7 µM
Summary of the method: as §1

CP250 = assay: as above; conditions: P. falciparum in erythrocytes, SYBR Green DNA, 72 h; series mostly up to 12.8 µM
Summary of the method: as §1

[18] = measured here: cell count channel max response
[19] = measured here: lipid channel max response
[20] = at 7.69 µM (top of the series) unless noted

CN(C)CCO[C@](C)(c1ccccc1)c1ccccn1
16.6%: max response [10, 18]
17.9%: max response [10, 19]
inactive: activity change, negative = inhibition ([1]; at 17.2 µM (top of the series)) 4.7% | activity change, negative = inhibition ([1]; at 38 µM (top of the series)) 3.93% | Potency [2] | activity, negative = inhibition ([3]; at 17.2 µM (top of the series)) -3.9% | activity, negative = inhibition ([3]; at 38 µM (top of the series)) 8.94% | Potency [4] | Potency [5] | outcome [6] | outcome [7] | outcome [8] | outcome [9] | activity change, negative = inhibition [10] 0.849% | Potency [11] | outcome [12]

NC(=O)OC[C@H](O)COc1ccc(Cl)cc1
active: Potency [2] 10 µM
inactive: activity change, negative = inhibition [1, 20] -4.9% [at 17.2 µM] | activity change, negative = inhibition [13, 20] -9.21% [at 17.2 µM] | activity, negative = inhibition [3, 20] 14.1% [at 17.2 µM] | Potency [14] > 20.6 µM | Potency [15] > 20.6 µM | Potency [4] | Potency [5] | activity change, negative = inhibition [10] -1.93% | outcome [16] | outcome [12] | activity, negative = inhibition ([17]; parasite line A) -2.39% | activity, negative = inhibition ([17]; parasite line B) -7.73% | Potency (AS120) | Potency (CP250)
14%: max response [10, 18]
12%: max response [10, 19]

CCN(CC)CCC[C@H](C)Nc1ccnc2cc(Cl)ccc12
-16%: max response [10, 19]
-15.4%: max response [10, 18]
active: Potency ([17]; parasite line A) 0.158 µM | Potency ([17]; parasite line B) 0.316 µM | Potency (AS120) 11.2 µM | Potency (CP250) 3.98 µM
inactive: activity change, negative = inhibition ([1]; at 17.2 µM (top of the series)) 13.4% | activity change, negative = inhibition ([1]; at 38 µM (top of the series)) 1.88% | activity change, negative = inhibition ([13]; at 17.2 µM (top of the series)) -9.2% | activity change, negative = inhibition ([13]; at 38 µM (top of the series)) -24.9% | activity, negative = inhibition ([3]; at 17.2 µM (top of the series)) 3.07% | activity, negative = inhibition ([3]; at 38 µM (top of the series)) 15.2% | Potency [14] > 46 µM and > 20.6 µM | Potency [15] > 46 µM and > 20.6 µM | Potency [4] | Potency [5] | outcome [6] | outcome [7] | outcome [8] | outcome [9] | activity change, negative = inhibition [10] -0.708% | outcome [16] | Potency [11] | outcome [12]
